Measured values from PubChem BioAssay AID1159580 (chemical genetic matrix, 2015).
In all, about 5,500 compounds went through this assay and about 2,000 (36%) were called active. Roughly 18% stayed inconclusive and do not appear here. Cut-off read from the data, not from the text of the source: active = normalized growth mostly below about 0.91 (no sharp cut-off); inconclusive = no clear call, values can overlap the other calls; inactive = mostly above about 0.92. This is one part of the list.

Assay: chemical genetic growth profiling, strain panel (AID 1159580);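 note: tested at 20 µM; growth read once vehicle control cultures reached saturation at 30 °C; 1 = growth at the plate median or of vehicle wells; lower values mean less growth of the strain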
Details: S. cerevisiae deletion strains, growth OD

Measured: normalized growth

O=c1[nH]ccc2c(O)cccc12
inactive: locus YAL013W, strain DEP1, hits give low values 0.996 | locus YAL040C, strain CLN3, hits give low values 0.999 | locus YCL061C, strain MRC1 (second series), hits give low values 0.996 | locus YDR363W, strain ESC2, hits give low values 1.02 | locus YER002W, strain NOP16, hits give low values 0.999 | locus YGR078C, strain PAC10, hits give low values 1 | locus YGR229C, strain SMI1, hits give low values 1.02 | locus YNL175C, strain NOP13, hits give low values 1.01 | locus YNL197C, strain WHI3, hits give low values 1.01 | locus YNL224C, strain SQS1, hits give low values 0.994 | locus YNL322C, strain KRE1, hits give low values 1 | locus YOR083W, strain WHI5 (second series), hits give low values 1.06 | locus YPL241C, strain CIN2, hits give low values 0.99
